Source: PubChem BioAssay AID2507 (National Center for Advancing Translational Sciences (NCATS), 2010)
Results filed as inconclusive are left out. Active and inactive are the calls of the source. The call rests on the fitted dose curve; in most records, active means well fitted inhibition curve with a large enough effect; inconclusive means small, poorly fitted or top-dose-only effect, or effect the other way; inactive means flat fitted curve, though single readings scatter.

Assay: Secondary Assay for General miRNAs Modulators and/or Inhibitors/Activators of miR-21: miR-30 Firefly Luciferase Assay
Conditions: HeLa miR-30 FLuc reporter, luminescence, 48 h; series mostly up to 38.3 µM
Description: MLSCN Grant: 1 R21 NS059478-01 Assay Provider: Qihong Huang, The Wistar Institute NCGC Assay Overview: MicroRNAs (miRNAs) are endogenously encoded small (~20-25 nucleotides), nonprotein-coding RNAs that are involved in post-transcriptional repression of target messenger RNAs (mRNAs) (Le and Hannon, 2004). Estimated to be involved in the regulation of 30% of all protein-coding mRNAs (Filipowicz et al., 2008), miRNAs play a significant role in many biological processes including cellular differentiation and tissue development (Ghildiyal and Zamore, 2009). […] Compounds active in the miR-21 FLuc assay were clustered using Leadscope and active chemical series were prioritized based on chemical properties, potential for medicinal chemistry optimization, and SAR. Within each chemical series, representative compounds were re-acquired to test for activity in a secondary assay based on the quality of their CRC, efficacy, and potency. The secondary assay to determine if compounds active in the miR-21 FLuc assay were potentially specific for miR-21 and were not general modulators of the miRNA pathway was another cell-based FLuc reporter gene assay, this time targeting miR-30. Compounds found active in both the miR-21 FLuc and miR-30 FLuc assays are not considered miR-21 specific compounds, and may be general miRNA modulators.
NCGC Assay Protocol Summary: Reagents: HeLa cells stably expressing firefly luciferase (FLuc) under the control of a CMV promoter (upstream) and a miR-30 binding sequence directly downstream of the gene. These cells also stably express miR-30. Control compounds used were compound C3 (provided by collaborator), N6-phenyladenosine (MP Biomedicals, 0215379625), and DMSO. Assay Summary: 6uL of HeLa miR-30-FLuc cells in assay buffer (DMEM, Invitrogen #21063-029; 10% FBS, HyClone #SH30071.03) were dispensed at 1000cells/well (1.7 x 10^5 cells/mL) into Greiner solid-white TC-treated 1536-well plates using a Multidrop Combi (Thermo Fisher Scientific). Plates were incubated for one hour at 37 degree Celsius, 95% humidity, 5% CO2. These assay plates were then treated with 23nL of compound or DMSO using a Kalypsys pin tool, which allows for delivery of a 24-point titration of each compound to the assay plate, with a final compound concentration ranging from approximately 40uM to 5pM. Assay plates were then incubated for 48 hours. After incubation, plates were allowed to come to RT for one hour prior to delivery of 3uL of 3X luciferase detection reagent. After a 15 minute incubation to allow for cell lysis, luciferase activity was measured using a ViewLux CCD imager (PerkinElmer), with an average exposure time of 2-12 seconds. Keywords: NIH Roadmap, MLPCN, MLSMR, qHTS, miR-21, miR-30, microRNA, firefly luciferase, FLuc.

Row | SMILES | Potency
1 | O=C(CSc1nnc(-c2ccc(Cl)cc2)o1)Nc1ccc(F)cc1 | 3.18 µM (active)
